Screening data: PubChem, National Center for Advancing Translational Sciences (NCATS)
Only some compounds are listed: those with a hit (about 19% of all), similar ones and a draw of the others.
HepG2 tox – kills HepG2 cells in TGF-b inhibitor counter-screen. HepG2 CAGA-GFP viability, ATP luminescence, 18 h. Potency, µM (titrated, usually from 46.1 µM), for the others: at the top dose activity change, negative = cytotoxicity, usual class: cytotoxic. actives 0.76% (n = 410,000); note: potency is the fitted concentration of half-maximal effect
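CellTiter-Glo luminescence gave cytotoxicity after 18 hours at 37 degrees C. The cells were HepG2 CAGA-GFP in 1% FBS DMEM, stimulated with 500 pg/mL TGF-beta after compound addition. %Activity was normalised to no-cell wells (complete cell-killing) and DMSO (no toxicity), and curves were fitted and classified.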
TDP1 cell CPT – growth inhibition of DT40 Tdp1-/-;hTDP1 cells with camptothecin (screen for TDP1 inhibitors) | actives 12% (n = 420,000) | chicken DT40 Tdp1-/-;hTDP1 cells + 20 nM CPT, ATP luminescence, 48 h | AID 686979 | Potency, µM (highest dose often 46.2 µM), for inactives: at the highest dose activity change, negative = growth inhibition, hits mostly inhibitors; note: potency is the fitted concentration of half-maximal effect; % is set by controls: 0 for no effect and ±100 for the full control effect; nearly all actives have a fitted effect of over 55% in size
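Chicken DT40 Tdp1-/- cells stably complemented with human TDP1 were seeded at 400 cells/well in medium containing 20 nM camptothecin, exposed to pin-transferred compounds, and grown at 37 °C for at least 48 hr. Viability was read as ATP luminescence.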
TDP1 cell noCPT – qHTS for Inhibitors of human tyrosyl-DNA phosphodiesterase 1 (TDP1): qHTS in cells in absence of CPT; Potency, µM (top dose mostly 46.2 µM), without a hit: at the highest dose activity change, negative = growth inhibition, actives largely listed as inhibitors; actives 15% (n = 420,000); DT40 Tdp1-/- hTDP1 cells, no CPT, ATP luminescence, 48 h; note: potency is the fitted concentration of half-maximal effect; % is set by controls: 0 for no effect and ±100 for the full control effect; nearly all actives have a fitted effect of over 55% in size
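Cells were dispensed at 400 per well, compounds added by pin tool, plates incubated ≥48 hr at 37 °C, then CellTiter-Glo added for 30 min at room temperature before luminescence reading. Line: DT40 Tdp1-/- complemented with hTDP1; camptothecin omitted.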
IL1B secr inh – inhibitors of inflammasome signaling (IL-1 beta secretion). THP-1 LPS/ATP IL-1B secretion, AlphaLISA, 16 h; active compounds read low. activity change, % at 57.5 µM. actives 4.7% (n = 360,000); in the data active = activity change below about -50%; inconclusive = mostly about -30% to -49%; note: % is set by controls: 0 for no effect and ±100 for the full control effect
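Secreted IL-1B measured by AlphaLISA bead assay after 16 h compound exposure of THP-1 cells; compounds (final up to 57.5 uM) added 1 h before LPS (250 ng/mL) and ATP (1.25 mM) stimulation; lower signal means less secretion.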
TDP1 inh – TDP1 (human) enzyme inhibition. Q9NUW8. recombinant TDP1, AlphaScreen DNA substrate cleavage. Potency, µM (top dose mostly 130 µM), inactives show top-dose activity change, negative = inhibition, most hits filed as inhibitors. actives 0.28% (n = 350,000). AID 485290; note: potency is the fitted concentration of half-maximal effect; % is set by controls: 0 for no effect and ±100 for the full control effect; nearly all actives have a fitted effect of over 40% in size
Target sequence (Q9NUW8 whole entry, looked up): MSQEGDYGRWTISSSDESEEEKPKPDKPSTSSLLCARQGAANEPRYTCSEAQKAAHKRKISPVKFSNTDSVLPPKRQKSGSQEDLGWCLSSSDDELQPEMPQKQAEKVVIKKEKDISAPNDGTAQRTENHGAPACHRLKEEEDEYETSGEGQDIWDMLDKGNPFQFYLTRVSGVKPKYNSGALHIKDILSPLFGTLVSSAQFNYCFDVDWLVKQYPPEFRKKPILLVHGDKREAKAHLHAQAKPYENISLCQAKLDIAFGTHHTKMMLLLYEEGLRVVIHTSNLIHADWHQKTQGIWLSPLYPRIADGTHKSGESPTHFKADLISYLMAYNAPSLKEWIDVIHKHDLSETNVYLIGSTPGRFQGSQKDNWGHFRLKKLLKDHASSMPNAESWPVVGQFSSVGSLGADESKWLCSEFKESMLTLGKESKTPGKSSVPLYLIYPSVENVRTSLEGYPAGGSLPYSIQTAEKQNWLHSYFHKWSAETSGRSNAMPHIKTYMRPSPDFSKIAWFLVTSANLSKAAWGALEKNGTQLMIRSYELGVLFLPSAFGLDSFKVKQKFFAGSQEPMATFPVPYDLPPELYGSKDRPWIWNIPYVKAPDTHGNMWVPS
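AlphaScreen read-out: signal falls as enzyme removes the 3' tyrosine-FITC from a 5'-biotinylated DNA oligo (15 nM, 5 min, RT). Enzyme was E. coli-made recombinant Tdp1 at 1 nM, exposed to compound for 15 min beforehand; beads 10 ug/ml, 10 min.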
TGFb SMAD3 inh – TGF-b pathway inhibition. Potency, µM (titrated, usually from 46.1 µM), inactives show top-dose activity, negative = inhibition, usual class: inhibitors. AID 588855. actives 1.2% (n = 410,000). HepG2 CAGA-GFP TGF-b/SMAD3 reporter, GFP fluorescence, 18 h; TGF-beta stimulated, 500 pg/mL final; note: potency is the fitted concentration of half-maximal effect; % is set by controls: 0 for no effect and ±100 for the full control effect; nearly all actives have a fitted effect of over 65% in size
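First, reporter cells (HEPG2 CAGA-GFP) rested 2 h at 37 degrees C. Next, compounds were pinned in and TGF-beta added to 500 pg/mL final. After 18 h, GFP was imaged per cell and summed per well.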
Starred values were filed as active, the others as inactive; i = inactive; ? = inconclusive; . = no result given; ! = not confirmed by another sample; [ ] = another dose, or the depositor's remark. Unless noted, calls come from the whole dose curve; as a rule, active = well fitted curve in the direction sought with a large enough effect; inconclusive = small, poorly fitted or top-dose-only effect, or another doubt; inactive = no such curve, though single readings can be large; an effect the other way counts as inactive or inconclusive.

SMILES	HepG2 tox	TDP1 cell CPT	TDP1 cell noCPT	IL1B secr inh	TDP1 inh	TGFb SMAD3 inh
COc1ccccc1N(C)S(=O)(=O)c1ccc(C(=O)N(CC(N)=O)C(C)C)cc1	1%	14%	?	16	4%	?
CCc1ccc(CN(C)CC(O)COc2cccc3ccccc23)cc1 (centres undefined)	-101%	?	?	-99*	2%	?
OCCC1CN(CC(c2ccccc2)c2ccccc2)CCN1C1CCCC1 (centres undefined)	-22%	?	18µM*	-14	9%	-15%
COc1cccc(NC(=O)CSc2ncnc3c2oc2ccccc23)c1	-35%	?	?	14	-4%	-21%
CCCCCCCCCCCCCCCC[n+]1ccc(C(N)=O)cc1	-69%	4.6µM*	2.9µM*	-103*	0%	?
Cc1c(C(=O)N/N=C/c2ccc(-c3ccccc3[N+](=O)[O-])o2)sc(N)c1C#N	-39%	16µM*	13µM*	52	.	5µM*
CCOC(=O)c1cc(-c2ccccc2)sc1NC(=O)C(C)OC(=O)c1cccnc1Cl (centres undefined)	12%	23µM*	23µM*	0	4%	-1%
CN(C)c1ccc(-c2noc(C3CCN(C(=O)Nc4ccc(Cl)cc4)CC3)n2)cc1	-5%	?	?	-24	6%	2%
COc1ccc(/C=C/C(=O)Nc2ccc(OC)nc2)cc1	-24%	-1%	?	?	3%	1%
CSCCC(c1nc2ccccc2[nH]1)n1c(=O)c(-c2cccnc2)nc2ccccc21 (centres undefined)	.	-9%	-21%	?	.	.
COc1ccc(OC)c(NC(=O)C(C#N)=Cc2ccco2)c1	-14%	-19%	-26%	3	.	4%
COc1ccccc1Cc1c(C2CCCCC2)nc2ccc(Cl)cn12	18µM*	23µM*	26µM*	-14	.	?
COc1cccc(C(=O)Nc2nnc(SCC(=O)Nc3ccc(NC(C)=O)cc3)s2)c1	-3%	2%	3%	-7	1%	-18%
COC(=O)N/N=C/c1cc(Cl)cc(Cl)c1OCc1ccccc1F	-61%	?	18µM*	13	3%	?
CCCc1nc(SCC(=O)Nc2ccccc2)c2c(=O)n(C)c(=O)n(C)c2n1	-1%	?	?	79	-12%	-8%
CCc1nn2c(=O)cc(COC(=O)CNC(=O)c3ccccc3)nc2s1	-16%	-6%	-6%	.	3%	-40%
Cc1cccc(N2C(=O)N3[C@@H]4c5ccccc5OC[C@@H]4[C@@H](c4ccccc4)[C@@]3(C)C2=O)c1	-13%	?	?	-5	.	?
CCn1c(N2CCN(S(=O)(=O)CC)CC2)nc2ccccc21	0%	5%	0%	26	7%	6%
COc1cc(/C=N/NC(=O)c2cc(-c3cccc(Br)c3)nc3ccccc23)cc(OC)c1O	-16%	21µM*	?	44	.	?
COc1cc(CN2CCC(CO)(CCOc3ccccc3)CC2)cc(OC)c1OC	1%	-2%	-11%	8	-3%	6%
CCOC(=O)C1CCN(S(=O)(=O)c2ccc3c(c2)CC(C)N3C(=O)C2CCC2)CC1 (centres undefined)	1%	-25%	?	21	1%	-1%
COc1ccc(N2Cc3cccc(C(=O)O)c3C2=O)cc1	-2%	-17%	-16%	4	8.9µM*	4%
CC(C)NC(=O)CS(=O)(=O)c1ccccc1	1%	-2%	-12%	5	.	2%
O=C(O)c1cc(=O)c2ccccc2[nH]1	-32%	0.058µM*!	-12%	22	8%	-31%
Cc1cccc(-c2ccc([N+](=O)[O-])cc2CN2CCN(c3ncc(Cc4ccccc4)cn3)CC2)c1	.	5.8µM*	5.8µM*	0	.	.
SMILES	HepG2 tox	TDP1 cell CPT	TDP1 cell noCPT	IL1B secr inh	TDP1 inh	TGFb SMAD3 inh
CC(C)N(C(=O)CSc1nn2c(=O)c(C(C)(C)C)nnc2s1)c1ccccc1	-1%	21µM*	?	-50*	6%	0%
CCOc1ccc(C2C=C(c3ccc(F)cc3)Nc3ncnn32)cc1 (centres undefined)	-8%	-21%	?	-13	7%	13%
Cc1cnc(SCc2ccccn2)nc1C1CCCN(C(=O)c2noc3c2CCCC3)C1 (centres undefined)	.	10µM*	15µM*	.	.	.
CCOc1ccccc1/C=C/C(=O)c1ccc(Cl)cc1	-68%	?	16µM*	i	-5%	?
COC(=O)Nc1nc2ccc(C(=O)c3ccccc3)cc2[nH]1	.	0.36µM*	0.25µM*	.	10%[56.1 µM]	.
CCOC(=O)c1ccc(NC(=O)c2cc(S(=O)(=O)N3CCOCC3)ccc2O)cc1	-29%	?	21µM*	32	7%	?
COc1ccc(OC)c(/C(O)=C/C(=O)C(=O)Nc2cc(C)ccc2OC)c1	-3%	?	?	7	2%	-5%
O=C(NC1CCCCC1)n1c(=O)oc2ccc(Cl)cc21	-3%	12µM*	13µM*	-5	3%	-4%
Cc1ccc2c(c1)C(c1ccc(F)cc1)N(C(=O)c1ccccc1Br)CC(=O)N2 (centres undefined)	4%	-19%	-20%	5	.	-7%
CC1=C(C(=O)OCc2ccc3c(c2)OCO3)C(c2ccccc2OCc2ccccc2)NC(=O)N1 (centres undefined)	-3%	?	26µM*	-50*	5%	-25%
CC(=O)c1cccc(NC(=O)c2nc(-c3ccccc3)n(-c3cccc(Cl)c3)n2)c1	-24%	16µM*	13µM*	.	9%	-15%
COc1cccc(NC(=O)CN(C)C(=O)CSCC(=O)Nc2ccc(C)cc2)c1	-2%	-1%	-1%	36	2%	-2%
CCn1nnc(-c2ccccc2NS(=O)(=O)c2ccc(S(=O)(=O)N3CCCCCC3)cc2)n1	-8%	-6%	-28%	2	4%	4%
